This experiment can be described thus: NCI Yeast Anticancer Drug Screen. Data for the wt2 strain (AID 169).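 Also: 0% = growth of vehicle-treated yeast cultures.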 The settings on record: S. cerevisiae wt2 strain growth inhibition, active compounds read high. The method, then: Growth inhibition of yeast strains with defined genetic alterations is measured as a screen for potential anti-cancer activity. Selected strains with alterations in DNA damage repair or cell cycle control were exposed to compounds and growth inhibition was measured relative to vehicle treated controls. The strain used in this assay is wt2

Each structure is given as a SMILES string. The panel holds about 79,000 compounds, 15% with a hit somewhere; the sample as a whole holds those more often. Values without a mark were called inactive. The source made the active and inactive calls. Rule as the data show it: active = growth inhibition above about 70%; inactive = the rest. Starred links: 1 amine or outer side, 2 acyl side, 3 side chain; linkers in the order of their positions; H or OH if unused. Positions of bridges follow the written chain, without caps; N, C: chain ends. Non-standard residues stand in square brackets, D forms with d. Residues, ends and D or L forms follow the SMILES beside them. Chains are numbered I, II in the order given. Actinocin(9to1) = Cc1c2oc3c(C)ccc(C(=O)[*:1])c3nc-2c(C(=O)[*:2])c(N)c1=O; aThr = C[C@H](O)[C@H](N)C(=O)O; NMeV = CN[C@H](C(=O)O)C(C)C; Sar = CNCC(=O)O

As for `O=C1C=CC(=Nc2ccc3c(c2)Cc2cc(Cl)ccc2-3)O1`, the growth inhibition was 5% (at 1.2 µM); 28% (at 3.7 µM); 100% (active) (at 11.0 µM); 99% (active) (at 33.0 µM); 98% (active) (at 100.0 µM).
On to `CCCC#CCOC(=O)c1cc([N+](=O)[O-])cc([N+](=O)[O-])c1`, for which the growth inhibition reads like this: (at 1.2 µM) -5%; (at 3.7 µM) 95% (active); (at 11.0 µM) 97% (active); (at 33.0 µM) 99% (active); (at 100.0 µM) 99% (active).
With `Cc1c2oc3c(C)ccc(C(=O)N[C@@H]4C(=O)N[C@H](C(C)C)C(=O)N5CCC[C@H]5C(=O)N(C)CC(=O)N(C)[C@@H](C(C)C)C(=O)O[C@H]4C)c3nc-2c(C(=O)N[C@@H]2C(=O)N[C@H](C(C)C)C(=O)N3CCC[C@H]3C(=O)N(C)CC(=O)N(C)[C@@H](C(C)C)C(=O)O[C@H]2C)c(N)c1=O` (I: [aThr][dV]P[Sar][NMeV] / II: [aThr][dV]P[Sar][NMeV]; ester I:1-I:C, II:1-II:C; linker I:N-II:N via Actinocin(9to1)), the growth inhibition by setting is: (at 1.2 µM) 0%; (at 3.7 µM) 26%; (at 11.0 µM) 91% (active); (at 33.0 µM) 98% (active); (at 100.0 µM) 99% (active).
`O=C(Nc1ccn(C2CC(O)C(COC(c3ccccc3)(c3ccccc3)c3ccccc3)O2)c(=O)n1)c1ccccc1` (stereo not given): the growth inhibition was -15% (at 1.2 µM); 1% (at 3.7 µM); 81% (active) (at 11.0 µM); 84% (active) (at 33.0 µM); 79% (active) (at 100.0 µM).
The corresponding values for `NCC(O)CSCc1ccc(Cl)cc1` (stereo not given) are -6%, -9%, -4%, 1% and -8%.
Consider `BrC/C=C/C[P+](c1ccccc1)(c1ccccc1)c1ccccc1`, for which the growth inhibition runs as follows: (at 1.2 µM) 3%; (at 3.7 µM) 9%; (at 11.0 µM) 95% (active); (at 33.0 µM) 98% (active); (at 100.0 µM) 99% (active).
In the case of `O=S(=O)(Oc1c(Cl)cc(Cl)cc1Cl)c1ccccc1`, the growth inhibition by setting is: (at 1.2 µM) -1%; (at 3.7 µM) -4%; (at 11.0 µM) -7%; (at 33.0 µM) -2%; (at 100.0 µM) 10%.
Consider `Cc1ccc2nc(N/N=C/c3ccc(C)s3)cc(C)c2c1`, for which the growth inhibition reads like this: (at 1.2 µM) 9%; (at 3.7 µM) 6%; (at 11.0 µM) 30%; (at 33.0 µM) 99% (active); (at 100.0 µM) 96% (active).

Values taken from PubChem BioAssay (NCI).
